Reference: the supplement of paper PMC11732987, “Enantioselective OTUD7B fragment discovery through chemoproteomics screening and high-throughput optimisation” (Communications Chemistry, 2025)
Unmarked numbers belong to inactive results.

Assays:
Assay in all cases: log2 ratio of Biotin-Ahx-Ub-VS probe labelling (fragment/DMSO); higher = less target engagement (more negative = stronger competition), active = hit call of the paper (q ≤ 0.05, log2 ratio ≤ -1)
Details in all cases: compound concentration: 200 uM; treatment time: 3 h
USP42 = molecular target: T1, USP42 (UniProt Q9H9J4)
T1 sequence (whole entry): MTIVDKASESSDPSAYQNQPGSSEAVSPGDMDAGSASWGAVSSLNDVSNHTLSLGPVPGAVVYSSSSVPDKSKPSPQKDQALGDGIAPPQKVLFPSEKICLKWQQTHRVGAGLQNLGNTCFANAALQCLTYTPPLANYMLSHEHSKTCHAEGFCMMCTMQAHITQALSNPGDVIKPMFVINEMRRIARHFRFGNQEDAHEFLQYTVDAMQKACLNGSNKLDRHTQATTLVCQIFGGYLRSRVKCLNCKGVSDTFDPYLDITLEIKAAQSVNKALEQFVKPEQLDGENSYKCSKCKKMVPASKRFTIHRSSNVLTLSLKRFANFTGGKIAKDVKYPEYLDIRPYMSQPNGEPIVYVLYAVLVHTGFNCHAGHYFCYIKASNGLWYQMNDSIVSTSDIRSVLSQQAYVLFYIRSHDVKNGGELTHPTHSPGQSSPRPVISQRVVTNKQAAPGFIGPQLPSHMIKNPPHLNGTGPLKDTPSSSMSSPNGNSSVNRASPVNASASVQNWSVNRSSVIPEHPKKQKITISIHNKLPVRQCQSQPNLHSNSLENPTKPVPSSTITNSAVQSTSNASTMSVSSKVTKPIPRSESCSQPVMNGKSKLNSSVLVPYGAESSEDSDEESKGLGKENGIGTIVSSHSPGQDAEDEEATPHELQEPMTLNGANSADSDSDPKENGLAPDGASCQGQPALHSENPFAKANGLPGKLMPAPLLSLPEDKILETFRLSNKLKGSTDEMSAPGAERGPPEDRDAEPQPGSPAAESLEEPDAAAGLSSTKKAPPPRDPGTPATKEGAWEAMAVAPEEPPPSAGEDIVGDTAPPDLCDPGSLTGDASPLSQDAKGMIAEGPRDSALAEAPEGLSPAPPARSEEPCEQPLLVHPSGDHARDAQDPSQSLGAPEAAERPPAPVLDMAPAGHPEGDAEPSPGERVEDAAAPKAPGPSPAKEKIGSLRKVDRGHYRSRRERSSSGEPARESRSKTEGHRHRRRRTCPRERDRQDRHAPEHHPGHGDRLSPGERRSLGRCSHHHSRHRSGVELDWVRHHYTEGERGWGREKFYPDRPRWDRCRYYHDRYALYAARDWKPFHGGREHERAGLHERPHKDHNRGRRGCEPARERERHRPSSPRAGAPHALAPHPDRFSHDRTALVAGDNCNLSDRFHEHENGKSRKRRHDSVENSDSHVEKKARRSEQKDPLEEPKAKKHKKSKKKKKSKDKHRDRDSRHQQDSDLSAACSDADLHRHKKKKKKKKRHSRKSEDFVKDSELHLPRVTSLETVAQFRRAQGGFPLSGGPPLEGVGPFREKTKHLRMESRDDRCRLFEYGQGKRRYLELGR
Procedure, shortened: (§1)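 Labelled DUBs were enriched with NeutrAvidin, digested with LysC and trypsin, and run by diaPASEF LC-MS/MS. The labelling used Biotin-Ahx-Ub-VS at 0.5 µM final for 1 h on HEK293T lysate (495 µg per sample) previously treated in triplicate with fragment at 200 µM or vehicle for 3 h. Values are average log2 fragment/vehicle ratios by unpaired t-test on global-median-normalised Spectronaut quantities of proteins with ≥2 unique peptides.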

USP46 = USP46 (UniProt P62068)
Chain of USP46 (P62068 whole entry): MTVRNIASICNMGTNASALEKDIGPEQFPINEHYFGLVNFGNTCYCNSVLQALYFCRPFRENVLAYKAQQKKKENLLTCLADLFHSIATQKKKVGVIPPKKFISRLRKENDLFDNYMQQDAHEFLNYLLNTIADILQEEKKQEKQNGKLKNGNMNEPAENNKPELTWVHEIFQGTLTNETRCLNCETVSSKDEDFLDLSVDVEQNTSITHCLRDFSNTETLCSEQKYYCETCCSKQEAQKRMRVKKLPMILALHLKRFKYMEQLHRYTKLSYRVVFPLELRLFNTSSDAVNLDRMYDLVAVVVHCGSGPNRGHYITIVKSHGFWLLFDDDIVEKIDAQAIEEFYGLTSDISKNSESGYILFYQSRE
Procedure, shortened: as §1

USP47 = molecular target: T2, USP47 (UniProt Q96K76)
T2 sequence (whole entry): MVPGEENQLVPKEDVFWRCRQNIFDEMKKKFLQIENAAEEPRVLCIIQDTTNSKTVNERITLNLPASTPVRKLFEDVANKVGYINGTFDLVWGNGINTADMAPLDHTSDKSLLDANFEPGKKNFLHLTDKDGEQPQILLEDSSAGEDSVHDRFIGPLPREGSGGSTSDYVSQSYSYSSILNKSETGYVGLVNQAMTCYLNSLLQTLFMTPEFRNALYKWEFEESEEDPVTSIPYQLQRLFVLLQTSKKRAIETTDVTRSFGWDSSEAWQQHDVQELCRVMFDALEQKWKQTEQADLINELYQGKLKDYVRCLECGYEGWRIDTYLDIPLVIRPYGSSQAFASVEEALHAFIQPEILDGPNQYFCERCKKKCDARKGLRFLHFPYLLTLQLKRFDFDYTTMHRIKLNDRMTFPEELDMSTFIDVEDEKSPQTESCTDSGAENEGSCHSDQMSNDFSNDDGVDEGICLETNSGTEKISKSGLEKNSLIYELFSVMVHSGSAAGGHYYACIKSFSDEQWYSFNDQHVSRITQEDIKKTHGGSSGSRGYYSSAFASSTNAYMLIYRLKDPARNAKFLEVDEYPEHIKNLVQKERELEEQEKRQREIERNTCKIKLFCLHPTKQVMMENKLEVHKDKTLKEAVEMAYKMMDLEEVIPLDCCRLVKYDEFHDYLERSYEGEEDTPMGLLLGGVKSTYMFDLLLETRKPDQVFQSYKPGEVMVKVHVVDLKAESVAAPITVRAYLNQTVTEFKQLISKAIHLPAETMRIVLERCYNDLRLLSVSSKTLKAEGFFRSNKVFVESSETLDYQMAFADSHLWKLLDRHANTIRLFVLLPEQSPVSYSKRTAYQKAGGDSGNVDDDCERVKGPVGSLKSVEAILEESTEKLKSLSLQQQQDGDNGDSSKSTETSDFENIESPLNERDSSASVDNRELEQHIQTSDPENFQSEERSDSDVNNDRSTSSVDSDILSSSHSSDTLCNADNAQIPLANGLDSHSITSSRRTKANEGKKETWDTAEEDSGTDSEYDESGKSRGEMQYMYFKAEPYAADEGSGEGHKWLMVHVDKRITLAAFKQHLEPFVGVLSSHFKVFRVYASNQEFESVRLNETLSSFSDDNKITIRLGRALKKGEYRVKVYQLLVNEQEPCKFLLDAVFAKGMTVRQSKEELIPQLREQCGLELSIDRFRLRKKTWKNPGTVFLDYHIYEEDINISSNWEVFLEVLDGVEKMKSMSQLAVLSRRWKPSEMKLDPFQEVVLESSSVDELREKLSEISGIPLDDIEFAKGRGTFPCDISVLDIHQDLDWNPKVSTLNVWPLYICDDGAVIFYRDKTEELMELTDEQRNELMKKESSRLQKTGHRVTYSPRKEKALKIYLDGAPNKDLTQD
Procedure, shortened: as §1

USP48 = molecular target: T3, USP48 (UniProt Q86UV5)
T3 sequence (whole entry): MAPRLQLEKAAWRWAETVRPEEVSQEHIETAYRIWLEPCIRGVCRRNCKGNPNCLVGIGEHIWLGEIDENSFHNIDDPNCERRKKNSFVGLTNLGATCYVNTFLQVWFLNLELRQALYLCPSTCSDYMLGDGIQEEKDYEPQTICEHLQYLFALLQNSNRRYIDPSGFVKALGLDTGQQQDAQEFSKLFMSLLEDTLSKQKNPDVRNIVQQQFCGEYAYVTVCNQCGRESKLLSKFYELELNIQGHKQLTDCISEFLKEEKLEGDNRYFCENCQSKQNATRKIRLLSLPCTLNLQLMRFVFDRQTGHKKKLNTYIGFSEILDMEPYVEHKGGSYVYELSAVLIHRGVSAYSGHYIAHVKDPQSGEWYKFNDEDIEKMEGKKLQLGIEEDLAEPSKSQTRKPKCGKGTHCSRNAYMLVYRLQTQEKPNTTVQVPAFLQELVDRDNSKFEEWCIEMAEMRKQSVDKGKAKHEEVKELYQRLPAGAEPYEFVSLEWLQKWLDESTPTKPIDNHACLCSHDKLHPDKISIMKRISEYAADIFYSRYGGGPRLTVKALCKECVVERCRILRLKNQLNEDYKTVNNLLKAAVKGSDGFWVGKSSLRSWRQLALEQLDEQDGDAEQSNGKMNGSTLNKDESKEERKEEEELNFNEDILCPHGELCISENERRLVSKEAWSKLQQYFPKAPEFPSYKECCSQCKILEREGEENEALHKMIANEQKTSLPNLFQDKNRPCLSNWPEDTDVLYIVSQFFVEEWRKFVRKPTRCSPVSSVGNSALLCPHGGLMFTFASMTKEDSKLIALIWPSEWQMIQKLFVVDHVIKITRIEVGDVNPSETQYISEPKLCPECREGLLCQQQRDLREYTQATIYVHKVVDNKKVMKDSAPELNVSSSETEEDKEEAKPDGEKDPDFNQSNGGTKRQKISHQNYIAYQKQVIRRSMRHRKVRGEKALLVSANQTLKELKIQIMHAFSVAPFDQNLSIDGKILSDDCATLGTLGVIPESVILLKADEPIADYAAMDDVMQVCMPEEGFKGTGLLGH
Procedure, shortened: as §1

USP5 = molecular target: T4, USP5 (UniProt P45974)
T4 sequence (whole entry): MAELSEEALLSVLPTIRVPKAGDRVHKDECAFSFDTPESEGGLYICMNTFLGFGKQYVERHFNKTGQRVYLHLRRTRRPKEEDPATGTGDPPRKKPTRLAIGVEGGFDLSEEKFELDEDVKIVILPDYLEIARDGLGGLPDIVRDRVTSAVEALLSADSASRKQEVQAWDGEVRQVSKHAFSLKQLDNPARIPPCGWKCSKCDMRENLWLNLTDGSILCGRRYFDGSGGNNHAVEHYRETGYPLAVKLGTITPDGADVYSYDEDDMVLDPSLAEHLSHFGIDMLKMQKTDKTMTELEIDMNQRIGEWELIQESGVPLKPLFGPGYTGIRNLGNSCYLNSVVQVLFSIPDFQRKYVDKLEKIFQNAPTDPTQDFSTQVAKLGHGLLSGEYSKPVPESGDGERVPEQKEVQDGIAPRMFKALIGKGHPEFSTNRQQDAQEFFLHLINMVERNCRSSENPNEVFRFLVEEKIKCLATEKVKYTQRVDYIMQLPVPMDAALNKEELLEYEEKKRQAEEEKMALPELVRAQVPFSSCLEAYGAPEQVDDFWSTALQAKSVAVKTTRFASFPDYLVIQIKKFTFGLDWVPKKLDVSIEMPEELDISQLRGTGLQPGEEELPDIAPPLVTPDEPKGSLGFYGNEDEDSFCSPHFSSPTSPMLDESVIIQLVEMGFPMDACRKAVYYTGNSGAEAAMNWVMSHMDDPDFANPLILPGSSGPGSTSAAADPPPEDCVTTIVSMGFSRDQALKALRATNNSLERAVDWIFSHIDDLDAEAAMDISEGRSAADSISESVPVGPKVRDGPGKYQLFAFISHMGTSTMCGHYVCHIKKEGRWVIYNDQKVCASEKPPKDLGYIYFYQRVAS
Procedure, shortened: as §1

USP54 = USP54 (UniProt Q70EL1)
Procedure, shortened: as §1

USP7 = USP7 (UniProt Q93009)
Chain of USP7 (Q93009 whole entry, looked up): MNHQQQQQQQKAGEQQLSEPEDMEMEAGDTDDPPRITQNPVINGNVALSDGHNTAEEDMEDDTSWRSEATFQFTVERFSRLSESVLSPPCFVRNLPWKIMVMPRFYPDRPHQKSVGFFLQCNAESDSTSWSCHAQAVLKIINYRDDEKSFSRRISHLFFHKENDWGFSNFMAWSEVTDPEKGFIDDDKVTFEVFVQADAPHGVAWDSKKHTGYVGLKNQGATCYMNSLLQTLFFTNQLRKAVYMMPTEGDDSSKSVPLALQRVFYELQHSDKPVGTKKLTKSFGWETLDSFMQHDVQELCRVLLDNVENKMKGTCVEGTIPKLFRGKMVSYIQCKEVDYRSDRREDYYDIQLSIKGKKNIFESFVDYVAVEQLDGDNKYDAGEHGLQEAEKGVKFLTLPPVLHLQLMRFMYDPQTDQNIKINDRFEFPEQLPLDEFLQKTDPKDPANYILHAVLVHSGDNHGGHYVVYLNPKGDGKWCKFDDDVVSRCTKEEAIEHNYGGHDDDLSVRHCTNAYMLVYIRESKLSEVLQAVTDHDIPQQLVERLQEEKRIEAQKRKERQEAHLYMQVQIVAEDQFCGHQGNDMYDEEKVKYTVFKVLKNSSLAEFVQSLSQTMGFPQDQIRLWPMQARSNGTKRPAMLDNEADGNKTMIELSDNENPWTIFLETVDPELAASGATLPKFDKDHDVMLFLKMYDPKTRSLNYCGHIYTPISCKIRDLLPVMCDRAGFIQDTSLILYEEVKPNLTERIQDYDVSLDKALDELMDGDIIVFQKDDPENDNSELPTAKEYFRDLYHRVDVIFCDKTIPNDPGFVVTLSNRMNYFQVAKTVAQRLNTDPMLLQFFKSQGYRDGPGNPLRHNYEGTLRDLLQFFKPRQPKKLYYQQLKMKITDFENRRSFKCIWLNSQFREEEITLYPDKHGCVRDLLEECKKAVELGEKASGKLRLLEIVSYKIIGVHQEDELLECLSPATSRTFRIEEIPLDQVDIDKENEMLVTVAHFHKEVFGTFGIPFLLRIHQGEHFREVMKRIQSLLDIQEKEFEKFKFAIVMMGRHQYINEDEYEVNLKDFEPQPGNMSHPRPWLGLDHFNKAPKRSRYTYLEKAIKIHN
Procedure, shortened: as §1

USP8 = molecular target: T5, USP8 (UniProt P40818)
T5 sequence (whole entry): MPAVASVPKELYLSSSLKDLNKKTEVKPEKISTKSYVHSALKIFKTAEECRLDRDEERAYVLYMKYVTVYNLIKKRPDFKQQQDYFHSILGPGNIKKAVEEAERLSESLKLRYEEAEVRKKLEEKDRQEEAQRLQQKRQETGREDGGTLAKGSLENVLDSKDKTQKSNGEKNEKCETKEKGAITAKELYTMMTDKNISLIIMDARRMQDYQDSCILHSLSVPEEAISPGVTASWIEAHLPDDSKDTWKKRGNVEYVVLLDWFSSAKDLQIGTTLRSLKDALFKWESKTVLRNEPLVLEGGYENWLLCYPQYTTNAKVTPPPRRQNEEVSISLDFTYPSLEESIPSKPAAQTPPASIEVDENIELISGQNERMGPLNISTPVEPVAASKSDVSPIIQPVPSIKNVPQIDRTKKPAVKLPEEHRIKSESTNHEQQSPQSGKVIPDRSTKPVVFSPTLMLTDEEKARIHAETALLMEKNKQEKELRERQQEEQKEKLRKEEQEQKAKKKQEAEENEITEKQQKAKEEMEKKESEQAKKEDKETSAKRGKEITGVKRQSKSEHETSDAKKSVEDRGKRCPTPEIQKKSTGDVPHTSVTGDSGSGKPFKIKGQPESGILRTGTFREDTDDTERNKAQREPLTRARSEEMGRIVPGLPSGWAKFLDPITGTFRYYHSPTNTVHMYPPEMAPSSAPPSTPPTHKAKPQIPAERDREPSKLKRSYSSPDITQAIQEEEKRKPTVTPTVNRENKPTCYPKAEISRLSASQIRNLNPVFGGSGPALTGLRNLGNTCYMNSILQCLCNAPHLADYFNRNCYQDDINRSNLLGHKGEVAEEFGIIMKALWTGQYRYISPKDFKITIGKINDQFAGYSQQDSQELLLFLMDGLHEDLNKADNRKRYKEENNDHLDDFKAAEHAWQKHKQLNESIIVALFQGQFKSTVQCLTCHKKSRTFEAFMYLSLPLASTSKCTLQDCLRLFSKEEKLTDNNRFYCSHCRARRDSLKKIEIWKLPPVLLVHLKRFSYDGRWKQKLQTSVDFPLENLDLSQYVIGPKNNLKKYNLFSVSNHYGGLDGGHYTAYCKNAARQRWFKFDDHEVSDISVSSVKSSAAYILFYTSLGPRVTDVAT
Procedure, shortened: as §1

USP9X = USP9X (UniProt Q93008)
Chain of USP9X (Q93008 whole entry): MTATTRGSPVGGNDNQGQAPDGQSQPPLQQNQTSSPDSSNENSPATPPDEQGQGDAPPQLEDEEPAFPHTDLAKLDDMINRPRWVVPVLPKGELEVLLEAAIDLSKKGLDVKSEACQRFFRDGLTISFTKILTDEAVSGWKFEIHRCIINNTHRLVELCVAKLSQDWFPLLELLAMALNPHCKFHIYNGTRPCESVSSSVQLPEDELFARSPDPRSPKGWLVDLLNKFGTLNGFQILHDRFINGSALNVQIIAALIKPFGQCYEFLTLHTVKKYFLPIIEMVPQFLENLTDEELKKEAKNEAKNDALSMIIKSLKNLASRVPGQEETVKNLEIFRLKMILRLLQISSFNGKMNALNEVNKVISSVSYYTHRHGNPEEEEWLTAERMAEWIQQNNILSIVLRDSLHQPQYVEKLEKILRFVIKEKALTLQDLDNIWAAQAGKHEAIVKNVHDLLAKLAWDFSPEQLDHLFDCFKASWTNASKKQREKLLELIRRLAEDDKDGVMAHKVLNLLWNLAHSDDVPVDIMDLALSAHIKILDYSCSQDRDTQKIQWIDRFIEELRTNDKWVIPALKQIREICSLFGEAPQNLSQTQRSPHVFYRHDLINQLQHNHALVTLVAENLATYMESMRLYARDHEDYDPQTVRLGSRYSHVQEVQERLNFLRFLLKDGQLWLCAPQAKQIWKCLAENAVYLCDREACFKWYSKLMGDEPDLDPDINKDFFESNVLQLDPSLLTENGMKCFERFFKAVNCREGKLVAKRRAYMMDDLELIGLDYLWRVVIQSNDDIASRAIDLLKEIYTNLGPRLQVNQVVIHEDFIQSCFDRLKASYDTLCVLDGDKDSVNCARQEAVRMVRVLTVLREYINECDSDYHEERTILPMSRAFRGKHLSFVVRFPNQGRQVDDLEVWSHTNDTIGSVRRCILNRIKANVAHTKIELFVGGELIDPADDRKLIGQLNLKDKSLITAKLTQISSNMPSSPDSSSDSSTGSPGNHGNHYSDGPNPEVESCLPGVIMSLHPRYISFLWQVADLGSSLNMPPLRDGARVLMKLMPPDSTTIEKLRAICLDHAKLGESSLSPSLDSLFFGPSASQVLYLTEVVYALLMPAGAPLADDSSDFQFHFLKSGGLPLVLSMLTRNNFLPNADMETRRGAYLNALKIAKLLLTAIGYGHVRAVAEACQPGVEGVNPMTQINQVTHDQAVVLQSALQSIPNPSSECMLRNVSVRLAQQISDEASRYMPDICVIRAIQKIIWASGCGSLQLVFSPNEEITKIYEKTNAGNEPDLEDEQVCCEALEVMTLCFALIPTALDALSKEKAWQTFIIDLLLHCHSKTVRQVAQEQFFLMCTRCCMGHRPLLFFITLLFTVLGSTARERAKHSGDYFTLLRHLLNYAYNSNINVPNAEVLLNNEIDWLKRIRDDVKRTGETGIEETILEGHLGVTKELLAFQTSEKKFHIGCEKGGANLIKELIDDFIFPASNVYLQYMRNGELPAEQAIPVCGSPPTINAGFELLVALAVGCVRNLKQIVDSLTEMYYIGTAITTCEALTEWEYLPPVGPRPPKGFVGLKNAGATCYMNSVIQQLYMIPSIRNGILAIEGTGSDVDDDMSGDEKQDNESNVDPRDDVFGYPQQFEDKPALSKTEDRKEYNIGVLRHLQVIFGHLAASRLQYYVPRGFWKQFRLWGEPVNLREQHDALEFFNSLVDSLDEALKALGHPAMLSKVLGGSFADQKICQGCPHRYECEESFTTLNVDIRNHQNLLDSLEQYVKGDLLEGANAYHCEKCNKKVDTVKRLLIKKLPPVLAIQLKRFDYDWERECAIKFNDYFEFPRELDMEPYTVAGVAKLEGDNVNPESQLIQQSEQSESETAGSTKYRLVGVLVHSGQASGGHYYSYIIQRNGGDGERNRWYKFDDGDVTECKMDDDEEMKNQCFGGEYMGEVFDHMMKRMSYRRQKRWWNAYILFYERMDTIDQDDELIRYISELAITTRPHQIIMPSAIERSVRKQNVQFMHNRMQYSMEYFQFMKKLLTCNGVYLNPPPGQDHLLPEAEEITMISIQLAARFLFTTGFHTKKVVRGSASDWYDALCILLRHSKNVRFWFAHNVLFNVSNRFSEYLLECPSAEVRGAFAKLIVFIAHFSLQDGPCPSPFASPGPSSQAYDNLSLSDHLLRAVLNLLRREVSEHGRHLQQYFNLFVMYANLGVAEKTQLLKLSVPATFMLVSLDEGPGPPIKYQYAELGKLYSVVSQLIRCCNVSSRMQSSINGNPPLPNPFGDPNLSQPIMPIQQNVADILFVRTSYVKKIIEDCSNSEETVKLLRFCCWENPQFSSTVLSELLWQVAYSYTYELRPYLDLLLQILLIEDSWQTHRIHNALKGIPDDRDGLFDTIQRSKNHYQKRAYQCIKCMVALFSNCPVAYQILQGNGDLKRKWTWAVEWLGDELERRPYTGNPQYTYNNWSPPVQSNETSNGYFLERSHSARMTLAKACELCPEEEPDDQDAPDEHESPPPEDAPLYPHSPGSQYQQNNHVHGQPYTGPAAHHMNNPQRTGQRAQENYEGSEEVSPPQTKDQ
Procedure, shortened: as §1

UniProt O00487 = molecular target: UniProt O00487
Chain of UniProt O00487 (O00487 whole entry): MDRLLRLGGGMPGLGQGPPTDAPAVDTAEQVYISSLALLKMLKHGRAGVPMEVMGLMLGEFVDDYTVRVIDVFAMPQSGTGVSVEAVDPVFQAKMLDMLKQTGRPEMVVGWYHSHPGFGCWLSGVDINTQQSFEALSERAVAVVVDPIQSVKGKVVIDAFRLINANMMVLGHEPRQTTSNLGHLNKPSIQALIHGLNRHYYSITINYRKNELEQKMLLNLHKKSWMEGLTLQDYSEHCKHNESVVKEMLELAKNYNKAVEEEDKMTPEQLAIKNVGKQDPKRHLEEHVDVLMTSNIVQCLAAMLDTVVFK
Procedure, shortened: as §1

SMILES | log2 ratio of Biotin-Ahx-Ub-VS probe labelling (USP42) | log2 ratio of Biotin-Ahx-Ub-VS probe labelling (USP46) | log2 ratio of Biotin-Ahx-Ub-VS probe labelling (USP47) | log2 ratio of Biotin-Ahx-Ub-VS probe labelling (USP48) | log2 ratio of Biotin-Ahx-Ub-VS probe labelling (USP5) | log2 ratio of Biotin-Ahx-Ub-VS probe labelling (USP54) | log2 ratio of Biotin-Ahx-Ub-VS probe labelling (USP7) | log2 ratio of Biotin-Ahx-Ub-VS probe labelling (USP8) | log2 ratio of Biotin-Ahx-Ub-VS probe labelling (USP9X) | log2 ratio of Biotin-Ahx-Ub-VS probe labelling (UniProt O00487)
Cl.Cn1ncc2c1CCCC2NC(=O)CCl (stereo not given) | 0.564 | -0.0969 | -1.12 (active) | -0.07 | -0.277 | 0.656 | -0.377 | 0.0774 | -0.000676 | -0.128
Cc1cccc(N2CCC(NC(=O)CCl)C2=O)c1 (stereo not given) | -0.395 | 0.013 | -0.0227 | -0.138 | -0.179 | 0.699 | -0.204 | -0.325 | -0.421 | 0.133
O=C(CCl)N[C@H]1CCS(=O)(=O)c2ccccc21 | 0.186 | 0.0271 | -0.0612 | -0.022 | -0.472 | -0.274 | -0.346 | -0.0621 | -0.14 | -0.0201
CC(NC(=O)CCl)c1ccc2[nH]ncc2c1 (stereo not given) | 0.605 | -0.239 | 0.0542 | -0.411 | -0.557 | 0.532 | -0.578 | -0.403 | -0.429 | -0.121
